The panel holds about 83,000 compounds, 20% with a hit somewhere; the sample as a whole holds those more often.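 Interpretation: 100, growth as untreated; towards 0, rising growth inhibition; 0, no net growth; 0 to -100, cell death. Compounds scoring below 10 were considered active.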 A number with no mark means an inactive call. Calls of active or inactive are those of the source.

Experiment in all cases: NCI-60 one-dose screen, 48 h (100 = growth as untreated, 0 = no growth, -100 = all killed)
Settings in all cases: 10 µM unless noted

Test [1] deals with DU-145 prostate.
In test [2] the test system is K-562 leukemia.
In test [3] the test system is MALME-3M melanoma.
In test [4] the test system is MDA-MB-231 breast.
Test [5] relates to RXF 393 renal.
Test [6] concerns SF-268 CNS.
Test [7] relates to SF-295 CNS.
For test [8], the system named is SF-539 CNS.
In test [9] the test system is UACC-257 melanoma.
Test [10] has as its system M14 melanoma.
In test [11] the test system is HCT-15 colon.
Test [12] deals with HT29 colon.
In test [13] the test system is SNB-75 CNS.
Test [14] has as its system SNB-19 CNS.
Test [15] concerns U251 CNS.
For test [16], the system named is PC-3 prostate.
The subject of test [17] is SK-MEL-5 melanoma.
Test [18] concerns UACC-62 melanoma.
Test [19] relates to LOX IMVI melanoma.
The subject of test [20] is SK-MEL-28 melanoma.

As for `O=C1Nc2ccccc2/C1=C/c1cccn1C(=O)c1ccc(Cl)s1`, the growth in test [1] was 66.8%; in test [2] it was 36.8%; in test [3] it was 104%; in [4] it was 50.9%; in [5], 81.1%; in test [6] it was 39.4%. The growth is 88.8% in test [7]; 62.4% in test [8]; 79.5% in test [9]; 82.2% in test [10]; 17.8% in test [11]; 80.5% in test [12]. Moreover, the growth in [13] was 63.6%; in test [14], 28.4%; in [15], 22.3%; in test [16], 33%; in test [17], 69.8%; in [18] it was 94.9%. In addition, the growth is 79.2% in test [19] and 113% in test [20].

Regarding `COc1cc(Cl)c(C)cc1NC(=O)c1cc2ccccc2cc1O`, the growth in [1] was 26.4%; in [2] it was 14.5%; in test [3], -8.31% (active); in test [4], -23.8% (active); in [5], 11.7%; in [6], 24%. Also, the growth in test [7] is -15.1% (active); in test [8] it was 22.1%; in test [9], -1.4% (active); in test [10] it was 24.1%; in test [11] it was 9.39% (active); in test [12] it was 37.8%. For the same compound, the growth is 21.4% in test [13]; 23.1% in test [14]; 6.67% (active) in test [15]; 2.12% (active) in [16]; -35.1% (active) in test [17]; 14.2% in test [18]. Also, the growth was 2.44% (active) in test [19] and 36.5% in test [20].

Turning to `COc1cccc(Nc2ncnc3cc(NC(=O)CCl)ccc23)c1`, the growth in test [1] was -74% (active); in test [2], -9.78% (active); in test [3], -85.3% (active); in test [4] it was -69.4% (active); in [5], -90.2% (active); in test [6], -57.5% (active). The growth in [7] is -19% (active); in test [8], -89.1% (active); in test [9] it was 14%; in test [10], -78.4% (active); in test [11], -43.2% (active); in test [12] it was -79.5% (active). Also, the growth in [13] is -79.9% (active); in test [14], -38.6% (active); in test [15], -99.2% (active); in test [16], -80.3% (active); in test [17], -85.8% (active); in test [18] it was -67.5% (active). The growth in [19] was -74.6% (active); in [20], -33.7% (active).

For the compound `FC(F)(F)c1ccc(Cn2cc(CSc3nc4ccccc4s3)nn2)cc1`, the growth in test [1] is 108%; in [2], 97.1%; in [3], 111%; in [4] it was 99%; in test [5], 104%; in test [6] it was 101%. Moreover, the growth in [7] is 95.8%; in test [8], 106%; in test [9], 87%; in test [10], 100%; in [11], 101%; in [12], 94.4%. The growth is 94% in test [13]; 101% in [14]; 96.3% in [15]; 95.7% in test [16]; 105% in test [17]; 87.3% in test [18]. Further, the growth in test [19] is 110%; in test [20] it was 105%.

For the compound `Cc1nc2ccccc2c(/C=C/c2ccccc2)c1C(=O)/C=C/c1ccccc1`, the growth in [1] was 12.6%; in test [2], 9.41% (active); in test [3], 37.5%; in test [4], 29.8%; in test [5] it was 21.1%; in [6], 40.2%. Also, the growth in test [7] is 45.8%; in test [8], 8.18% (active); in [9], 9.71% (active); in test [10], 22.5%; in test [11], 1.8% (active); in [12], 6.72% (active). Further, the growth in test [13] was 19.7%; in test [14] it was 47.7%; in test [15] it was -25.3% (active); in test [16], 35.1%; in test [17] it was 45%; in test [18] it was 29.8%. The growth in test [19] was -64.1% (active); in test [20] it was 24.2%.

In the case of `COC(=O)CCC/C=C\C[C@H]1C=CC(=O)/C1=C/C[C@@H](O)C/C=C\CC(F)(F)F`, the growth in test [1] is 24.9%; in test [2], 6.69% (active); in test [3], 10.2%; in test [4] it was 8.26% (active); in test [5], -5.41% (active); in [6], 17.6%. The growth is -1.18% (active) in test [7]; 17.8% in test [8]; -15.6% (active) in [9]; -16.8% (active) in test [10]; -18.5% (active) in test [11]; -42.6% (active) in [12]. The growth is 68.3% in test [13]; 33.7% in test [14]; -69.1% (active) in test [15]; -16.2% (active) in test [16]; -89.7% (active) in test [17]; -37.2% (active) in test [18]. In addition, the growth is -82.7% (active) in test [19] and -25.5% (active) in test [20].

On to `Cc1ccc2nc(-c3ccc(C(=O)NNC(=S)Nc4ccccc4)cc3)[nH]c2c1`, for which the growth in test [1] was 102%; in test [2], 62.5%; in test [3], 94.5%; in test [4], 99.6%; in test [5], 91.1%; in [6], 99.7%. The growth in test [7] is 90%; in [8] it was 99.4%; in [9] it was 102%; in test [10] it was 88.6%; in [11], 87.1%; in [12] it was 92.5%. Also, the growth in [13] is 99.9%; in [14] it was 97.8%; in [15], 103%; in test [16] it was 85%; in test [17], 94.2%; in test [18], 98.9%. Besides, the values for the growth in [19] and in [20] were 87.1% and 95.3%, respectively.

For the origin of these results see PubChem BioAssay (NCI).
